# Bioassay records: PubChem, several laboratories
# The list is not random: actives were taken first. Their share in the collection is about 2.8%.
# KKLEB tox: counter-screen for CF NF-kB inhibitors: cytotoxicity. 360,000 tested, 0.36% active. activity change (cytotoxicity), % at 5 µM. AID 602141. KKLEB CF airway cells viability, ATPlite luminescence, overnight; stronger effect = lower value; cells stimulated with P. aeruginosa culture filtrate;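 active = corrected activity change at or below -50% at 5 µM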
# HIF-2a block: inhibitors of HIF-2a. 360,000 tested, 0.72% active. inhibition, % at 18.8 µM. 786-0 RCC cells HIF-2a reporter, luciferase luminescence, overnight. AID 624352;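 active = inhibition of the luminescence signal of 40% or more relative to plate controls, in a single-dose primary screen at 18.75 µM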
# Peg3 prom inh: reduces Peg3 promoter-driven luciferase expression in HeLa. HeLa PEG-Prom luciferase reporter, luminescence, overnight. inhibition, % at 20 µM. 360,000 tested, 1.7% active. AID 588405;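 active = inhibition of at least 50% at 20 µM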
# CF NFkB block: cystic fibrosis NF-kB activation inhibition. KKLEB NF-kB-GFP reporter, PAF-induced, GFP fluorescence overnight. inhibition, % at 5 µM. 360,000 tested, 0.86% active. AID 588850;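 active = at least 50% inhibition at 5 µM, scaled per plate between neutral and stimulator controls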;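 also: PAF is a Pseudomonas aeruginosa culture filtrate used as stimulus; plate controls were PAF-stimulated DMSO wells for no effect and unstimulated DMSO wells for full effect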
# Shn3 inh set2: Schnurri-3 reporter inhibition in Clone20 osteoblasts. Clone20 osteoblast Shn3 3'UTR firefly luciferase, 24 h. inhibition, % at 12.5 µM. 360,000 tested, 0.52% active. AID 588674;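 active = mean inhibition of at least 75% with every replicate also reaching 75%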;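 also: 0% = median of neutral control wells and 100% = pilot-screen positive control compound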
# MITF TRPM1 inh: reduces MITF-dependent TRPM1 promoter luciferase signal; SK-MEL-5 TRPM1 promoter luciferase, 24 h; inhibition, % at 12.5 µM; 330,000 tested, 0.83% active;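 active = mean inhibition across replicates of 60% or more, whatever share of single replicates reaches that level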
# Active calls of the source: *; x = no result shown; ! = not active in a repeat.
SMILES,KKLEB tox,HIF-2a block,Peg3 prom inh,CF NFkB block,Shn3 inh set2,MITF TRPM1 inh
CN(C)CCNC(=O)c1ccc(COc2ccc(Cl)cc2Cl)cc1,-28,-73,54*,26,-7,17
Cc1ccc(Cl)cc1NS(=O)(=O)c1ccccc1,6,4,-1,10,-28,11
Cc1ccccc1NC(=O)Nc1nc(C(N)c2ccccc2)cs1 (stereo not given),1,-18,4,4,-3,x
COC(=O)Nc1nc2ccc(C(=O)c3cccs3)cc2[nH]1,9,-79,-158,60*,-31,21
COC(=O)c1cc([N+](=O)[O-])c(-n2cncn2)c([N+](=O)[O-])c1,-2,30,94*,0,-18,34
CC1C(=O)CC2C3(C)CCC2(C(C)C(=O)O)C(=O)C13 (stereo not given),-8,9,15,-15,3,x
O=C1c2ccccc2C(=O)C1c1ccc2ccccc2n1,-68*,-25,53*,-185,27,60
COc1ccc(C(=O)NCc2nnc(SCC(=O)NCc3ccco3)o2)cc1OC,-17,5,2,3,-18,-5
Cc1cccc(OCC(=O)OC(C)CN2CCCCC2)c1 (stereo not given),5,6,3,4,5,4
CCc1ccc2nc(N(CCCN(C)C)C(=O)c3ccc(S(=O)(=O)N(C)C4CCCCC4)cc3)sc2c1,-25,26,79*,20,24,96*
O=C1S/C(=C/c2ccc(N3CCOCC3)o2)C(=O)N1Cc1c(F)cccc1Cl,-2,-6,-5,-25,9,-10
COC(=O)C[C@H]1c2ccccc2S(=O)(=O)N1c1cccc(OC)c1,9,1,-4,4,0,-11
COc1ccc2c(C)cc(SCC(=O)Nc3ccc(Cl)cn3)nc2c1,-52*,20,25,52*,9,-3
Nc1ccc(Oc2ccccc2-c2ccccc2)cc1,6,91*,49,0,x,66*
COC1=C(N)C(=O)c2nc(-c3nc(C(=O)O)c(C)c(-c4ccc(OC)c(OC)c4O)c3N)ccc2C1=O,x,x,x,x,114*,x
O=C(COC(=O)COc1ccccc1[N+](=O)[O-])NC1CCCCC1,-2,5,-7,0,-16,10
CC(=O)OCC(=O)[C@@]1(OC(C)=O)[C@@H](C)C[C@H]2[C@@H]3C[C@H](F)C4=CC(=O)C=C[C@]4(C)[C@@]3(F)[C@@H](O)C[C@@]21C,31,24,-5,77*,14,-16
O=C(N/N=C/c1cc([N+](=O)[O-])ccc1O)c1cccc2cc[nH]c12,-14,-12,40,18,47,74*
O=C(CN1C(=O)c2ccc([N+](=O)[O-])cc2C1=O)NCCC1=CCCCC1,3,-2,1,13,1,10
O=S1(=O)CCO[C@H]2Cc3ccccc3[C@H]2N1Cc1ccccc1Br,-1,8,17,0,21,-5
OC(CN1CCCCC1)Cn1c2ccc(Cl)cc2c2cc(Cl)ccc21 (stereo not given),-14,7,104*,28,-27,-12
C=CCNC(=O)CSc1nnc(-c2ccccc2Br)n1-c1cccc(C(F)(F)F)c1,8,0,52*,5,-2,4
Cc1ccnc(N/C=C(/NC(=O)c2ccccc2)C(=O)NN)n1,6,7,3,5,2,-2
COc1ccc(Nc2sc(C(=O)c3ccc(Cl)cc3)c(N)c2C(=O)Nc2ccccc2OC)cc1,-35,-18,26,40,13,18
O=[N+]([O-])c1ccc(O)c(/C=N/Nc2ccc(Cl)nn2)c1,-81*,-42,-9,62*,70,38
C[C@H]1C[C@H]2[C@@H]3CCC4=CC(=O)C=C[C@]4(C)[C@@]3(F)[C@@H](O)C[C@]2(C)[C@@]1(O)C(=O)CO,20,18,2,68*,72,-22
CN(C(=O)COC(=O)c1ccc(C(C)(C)C)cc1)C1CCS(=O)(=O)C1 (stereo not given),13,2,-10,-12,-2,-7
COc1ccc(C(=O)N2CCN(c3ccc([N+](=O)[O-])c(NCCc4ccc(OC)c(OC)c4)c3)CC2)cc1,12,9,30,-5,75,79*
